In PubChem BioAssay AID1851 (National Center for Advancing Translational Sciences (NCATS), 2009):
Screen size: about 16,000 compounds; about 4,000 (25%) were called active. Roughly 26% stayed inconclusive and do not appear here. Calls come from the whole dose curve; as a rule, active = well fitted curve in the direction sought with a large enough effect; inconclusive = small, poorly fitted or top-dose-only effect, or effect the other way; inactive = no such curve, though single readings can be large or run the other way. Only a sample is shown. Square brackets hold non-standard residues; d marks the D form. Peptide text beside a SMILES is read from it.

What follows are compounds tested against Cytochrome P450 2C9 (Homo sapiens) (UniProt P11712) (assay: Cytochrome panel assay with activity outcomes). Conditions: recombinant CYP, pro-luciferin dealkylation, luminescence, p450-cyp2c9; series mostly up to 57.1 µM.
Chain of Cytochrome P450 2C9 (Homo sapiens) (P11712 whole entry, looked up): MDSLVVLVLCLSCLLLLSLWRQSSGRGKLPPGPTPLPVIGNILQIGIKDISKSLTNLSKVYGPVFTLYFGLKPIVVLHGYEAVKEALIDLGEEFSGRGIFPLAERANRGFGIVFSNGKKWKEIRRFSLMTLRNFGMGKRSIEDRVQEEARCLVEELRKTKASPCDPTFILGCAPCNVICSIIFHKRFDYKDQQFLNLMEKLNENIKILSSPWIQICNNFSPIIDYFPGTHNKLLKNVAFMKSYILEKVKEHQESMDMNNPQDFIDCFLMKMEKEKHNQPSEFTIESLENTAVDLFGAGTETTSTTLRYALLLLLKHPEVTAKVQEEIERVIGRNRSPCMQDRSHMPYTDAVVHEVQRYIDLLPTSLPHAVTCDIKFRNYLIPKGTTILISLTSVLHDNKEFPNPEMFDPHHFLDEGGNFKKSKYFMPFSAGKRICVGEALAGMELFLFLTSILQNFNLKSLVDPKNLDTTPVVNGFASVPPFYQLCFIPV
% is set by controls: 0 for no effect and ±100 for the full control effect.

Row | SMILES | activity, negative = inhibition | AC50
1 | CC[C@]1(C)CC(=O)NC1=O |  | inactive
2 | CCn1cc(C(=O)O)c(=O)c2cc(F)c(N3CCN[C@@H](C)C3)c(F)c21 |  | inactive
3 | COc1cccc(C2=NOC(C(=O)NCCN3CCOCC3)C2)c1 (stereo unspecified) |  | inactive
4 | CO[C@]1(C2=NCCN2)COc2ccccc2O1 |  | inactive
5 | CN1CCc2cc(Cl)c(O)cc2[C@@H](c2ccccc2)C1 |  | inactive
6 | Cc1cc(NC(=O)C2CCCCC2)nc2c1c(=O)oc1ccccc12 |  | 14.1 µM (active)
7 | CCOC(=O)C1=C(C)NC(=O)N[C@@H]1c1coc2cc(C)cc(C)c2c1=O | -14.5% [at 11.4 µM] (inactive) | 
8 | CCN1C(=O)[C@H]2[C@H]3[C@H](O)[C@H](O)C/C(=N/O[C@@H]4O[C@H](COC(C)=O)[C@@H](OC(C)=O)[C@H](OC(C)=O)[C@H]4OC(C)=O)[C@@H]3CC[C@@H]2C1=O | -1.58% [at 11.4 µM] (inactive) | 
9 | N#Cc1ccccc1-c1ccc2ncnc(NC3CC3)c2c1 | -9.89% [at 2.29 µM] (inactive) | 
10 | CC(C)N(CC(=O)O)CC(=O)O | -8.23% [at 11.4 µM] (inactive) | 
11 | N#CCSc1nc2cc(C(=O)N3CCCC3)ccc2c(=O)n1Cc1ccccc1 |  | 3.98 µM (active)
12 | Cc1cc(C(C)(C)CC(C)(C)C)ccc1OCCOCC[N+](C)(C)Cc1ccccc1 | -13.2% [at 25.6 µM] (inactive) | 
13 | O=C(NCc1cccnc1)/C(=C/c1ccc(-c2cccc(Cl)c2)o1)S(=O)(=O)c1ccccc1 |  | 6.31 µM (active)
14 | Cc1ccc(S(=O)(=O)Nc2ccccc2C(=O)c2ccc(C)c(C)c2)cc1 | 5.56% [at 11.4 µM] (inactive) | 
15 | CCN(CC)CCOC(=O)c1c(C)n(C)c2ccc(OC)cc12 |  | inactive
16 | COc1ccc2nc(SCC(=O)NN)cc(C)c2c1 |  | inactive
17 | CN1CCCCC1=NCCCn1cnc2c1c(=O)n(C)c(=O)n2C |  | inactive
18 | COc1ccc(CCn2c(C)cc(C(=O)CSc3nc(N)cc(=O)[nH]3)c2C)cc1 |  | 8.91 µM (active)
19 | COc1ccccc1C(=O)NCCn1cc(SCC(=O)Nc2nnc(C)s2)c2ccccc21 |  | 2.24 µM (active)
20 | COc1ccc2c(c1)N(C[C@@H](C)CN(C)C)c1ccccc1S2 | 0.217% [at 25.6 µM] (inactive) | 
21 | CC1(C)O[C@H]2[C@@H](O1)[C@@H](On1nnc3ccc(Cl)cc31)O[C@@H]2[C@@H]1COC(C)(C)O1 | -3.36% [at 11.4 µM] (inactive) | 
22 | COC(=O)[C@@H]1[C@@H]2C[C@H]3c4[nH]c5ccccc5c4CCN3C[C@@H]2CC[C@@H]1OS(=O)(=O)O | 7.13% [at 11.4 µM] (inactive) | 
23 | Nc1nc2c(nc(Br)n2[C@@H]2O[C@H]3COP(=O)(O)O[C@@H]3[C@H]2O)c(=O)[nH]1 |  | inactive

Row | SMILES | activity, negative = inhibition | AC50
24 | COc1cccc(Cn2c(=O)cnc3cncnc32)c1 |  | 31.6 µM (active)
25 | O=C(CCN1C(=O)S/C(=C\c2ccccc2)C1=O)Nc1ccc(S(=O)(=O)Nc2nccs2)cc1 |  | 1.58 µM (active)
26 | COc1cc([C@H]2c3cc4c(cc3[C@@H](O)[C@@H]3COC(=O)[C@H]23)OCO4)cc(OC)c1OC |  | 6.31 µM (active)
27 | CC(C)C(=O)N/N=C/c1ccc(OCc2ccccc2)cc1 |  | inactive
28 | O=C(c1c[nH]c(=O)n(-c2ccccc2)c1=O)N1CCc2ccccc21 |  | inactive
29 | COCCn1c(=O)c(-c2ccccc2)nc2cnc(Oc3ccccc3)nc21 |  | 10 µM (active)
30 | COc1ccc2cc(C#N)c(SCC(=O)NNC(=O)Cc3ccccc3)nc2c1 |  | inactive
31 | CC1CCCN(C(=O)c2sc3cc([N+](=O)[O-])ccc3c2Cl)C1 (stereo unspecified) |  | inactive
32 | CC(N)=NCc1cccc(CN)c1 |  | inactive
33 | Cc1sc(=NC(=O)c2ccco2)n(C)c1-c1ccc(F)cc1 |  | 8.91 µM (active)
34 | O=C(COc1cccc2ccccc12)N1c2ccccc2CCc2ccccc21 |  | 2.82 µM (active)
35 | CC(=O)[C@H]([C@@H](c1ccccc1)N1CCOCC1)N1CCOCC1 | -15.9% [at 11.4 µM] (inactive) | 
36 | CCCC[C@@H]1C[C@H]1C(NC(=O)c1cccs1)c1ccc(-c2ccccc2)cc1 (stereo partly specified) |  | 1.58 µM (active)
37 | COc1ccc2nc(NC(C)=O)sc2c1 |  | inactive
38 | CC1=NOC(=O)/C1=C\c1ccc(-c2ccc(Cl)cc2Cl)o1 |  | 10 µM (active)
39 | O=C(O)c1ccc(C(=O)O)c(C(=O)O)c1.[NH-][C@@H]1CCCC[C@@H]1[NH-].[Pt] | 0.225% [at 11.4 µM] (inactive) | 
40 | NCCNC(=O)c1ccc(Cl)cc1 |  | inactive
41 | NC[C@@H]1O[C@H](c2ccccc2)Cc2c1ccc(O)c2O |  | 6.31 µM (active)
42 | O=S(=O)(c1ccccc1)N1CCC2(CCN(Cc3nccs3)CC2)CC1 |  | inactive
43 | CCc1cc2c(NCCO)ncnc2s1 |  | 1.58 µM (active)
44 | CC(C)NC(=O)N1CCC2(CC1)CCN(C(=O)c1cccc(F)c1)CC2 |  | inactive
45 | O=c1c2ccccc2nc2n1CCc1c-2[nH]c2ccccc12 |  | inactive
46 | c1ccc(CSc2nnc3c4ccccc4c4ccccc4c3n2)cc1 | -1.66% [at 11.4 µM] (inactive) | 

Row | SMILES | activity, negative = inhibition | AC50
47 | COc1ccc(C(=O)Oc2cc(/C=N/NS(=O)(=O)c3ccc(C)cc3)ccc2OC)cc1 |  | 2.24 µM (active)
48 | CCOC(=O)N/N=C1/C[C@@H](O)[C@@H](O)[C@@H]2[C@@H]3C(=O)N([C@@H](C)c4ccccc4)C(=O)[C@H]3CC[C@@H]12 | 20.5% [at 11.4 µM] (inactive) | 
49 | O=C(Cn1cnc2ccccc2c1=O)Nc1nnc(SCc2ccccc2)s1 |  | 8.91 µM (active)
50 | Cn1c(=O)c2[nH]c(/N=N\N3CCN(CCO)CC3)nc2n(C)c1=O | 4.93% [at 11.4 µM] (inactive) | 
51 | COc1ccc(N2C(=O)NC3CC2(C)Oc2ccccc23)cc1OC (stereo unspecified) |  | inactive
52 | Cc1ccc(C)n1C(Cc1ccccc1)C(=O)O (stereo unspecified) |  | 31.6 µM (active)
53 | CS(=O)(=O)Nc1cccc(-c2nc(Nc3ccccc3)c3ccccc3n2)c1 | -28.2% [at 2.29 µM] (inactive) | 
54 | CCOC(=O)c1c(C)oc2c1c(C=NC1CCS(=O)(=O)C1)c(O)c1ccccc12 (stereo unspecified) |  | inactive
55 | CCC1=NN(C(=O)CCc2ccccc2)C(O)(C(F)(F)F)C1 (stereo unspecified) |  | 4.47 µM (active)
56 | N[C@H](CCC(=O)NCC(=O)O)C(=O)O |  | inactive
57 | CSc1cc2c(cc1C(F)(F)F)N(C(=O)Nc1cccnc1)CC2 |  | 0.00631 µM (active)
58 | Cn1cnnc1SCC(=O)OCN1C(=O)c2ccccc2C1=O |  | inactive
59 | O=C(Nc1cccc(F)c1)N1CC[C@@]2(CCCNC2)C1 |  | inactive
60 | C=CC[C@@H]1C=C[C@H](O/N=C2\c3cc(OC)ccc3O[C@H](c3cccc(OC)c3)[C@H]2O)[C@H](CO)O1 |  | 0.398 µM (active)
61 | N#CC(C#N)=CNCCN1CCN(C=C(C#N)C#N)CC1 | 5.25% [at 11.4 µM] (inactive) | 
62 | NCC(=O)N[C@H](CO)C(=O)O (H-Gly-[dS]-OH) | 12.1% [at 11.4 µM] (inactive) | 
63 | Cn1c(=O)c2c(nc(N/N=C\c3ccccc3C(=O)O)n2C)n(C)c1=O | 7.56% [at 11.4 µM] (inactive) | 
64 | O=c1[nH]c(=O)c2nc3ccccc3nc2[nH]1 |  | inactive
65 | O=S(=O)(N/N=C\c1ccc2c(c1)OCO2)c1ccc(Cl)cc1 |  | 1.12 µM (active)
66 | CC[N+](CC)(CC(=O)Nc1c(C)cccc1C)Cc1ccccc1 | -17.2% [at 25.6 µM] (inactive) | 
67 | CCCNC(=O)N1N=C(c2ccc(N)cc2)c2cc3c(cc2[C@H]1C)OCO3 |  | inactive
68 | CCCCCOc1ccc(NC(=O)C(=O)NCCC2=CCCCC2)cc1 |  | inactive
69 | Oc1oc(-c2ccccc2)nc1C=Nc1ccccc1 |  | 8.91 µM (active)

Row | SMILES | activity, negative = inhibition | AC50
70 | O=C1/C(=C\c2ccccn2)SC(=S)N1Nc1ncc(C(F)(F)F)cc1Cl |  | 5.01 µM (active)
71 | CC(=O)Nc1ccc(NC2=Nc3ccccc3N3C2=Nc2c(c(C)nn2-c2ccccc2)C3c2ccccc2)cc1 (stereo unspecified) |  | 1.78 µM (active)
72 | Cc1c(N2CCCC2)cc2c(c1NC(=O)c1ccccc1Cl)C(C)(C)CC2(C)C | -14.9% [at 11.4 µM] (inactive) | 
73 | C[N+]1(CCCC[N+]2(C)CCCCCCC2)CCCCCCC1 | -4.37% [at 11.4 µM] (inactive) | 
74 | CCc1ccc(N/C(SCc2ccccc2C)=C(/C#N)C(=O)NCc2ccco2)cc1 |  | 3.16 µM (active)
75 | Cc1ccc(NC(=S)Nc2ccc(Br)cc2)cc1 |  | inactive
76 | CC(=O)N1CCC2(CCCN(c3ncccn3)C2)CC1 |  | inactive
77 | CC1=CC(=C2C(=O)c3ccccc3C2=O)C=C(C)O1 |  | 2.51 µM (active)
78 | Cc1noc(C)c1-c1cc(NCc2cccs2)ncn1 | 17.3% [at 2.29 µM] (inactive) | 
79 | Brc1ccc([C@H]2CN3CCSC3=N2)cc1 |  | inactive
80 | S=C(Nc1ccccc1)N1CCCCC1 |  | inactive
81 | Cc1nc(N2CCOCC2)nc(N2CCN(c3ccccc3)CC2)c1[N+](=O)[O-] |  | 3.16 µM (active)
82 | COC(=O)CCC(=O)Nc1cccc2ccccc12 |  | inactive
83 | CSc1nc(N)c2ncn([C@@H]3O[C@@H](COP(=O)(O)OP(=O)(O)O)[C@@H](O)[C@H]3O)c2n1 |  | inactive
84 | Cc1cc(O)c(/C=N/Nc2cccc(Cl)c2)c(=O)o1 |  | 3.16 µM (active)
85 | Cn1c(=O)c(-c2ccc(F)cc2)nc2cnc(Oc3ccccc3)nc21 |  | inactive
86 | Cc1oncc1C(=O)Nc1ccc(C(F)(F)F)cc1 |  | inactive
87 | Cc1cnc(CNc2ncncc2-c2ccc3c(c2)OCO3)cn1 | 15.7% [at 2.29 µM] (inactive) | 
88 | COc1ccc(C(=O)NC(=S)NNC(=O)CCc2ccccc2)cc1 |  | 2.82 µM (active)
89 | N#CCCn1c(=O)c(-c2ccc(F)cc2)nc2cnc(Oc3cccc(Cl)c3)nc21 |  | inactive
90 | Cc1cc(NC(=O)CSc2nnc(-c3ccccc3)n2Cc2ccco2)no1 |  | 10 µM (active)
91 | C[N+](C)(C)CCO |  | inactive
